Assay in all cases: DAPPL (digital affinity profiling via proximity ligation, sequencing); 10 mM Tris-HCl pH 7.5, 50 mM NaCl, 1 mM DTT, 4% glycerol, room temperature, 30 min; GST-TFs on glutathione beads, 16-mer random dsDNA library, 0.1% formaldehyde crosslink after washing; high values mean tight binding
Holding throughout (settings): protein: recombinant; tags: N-terminal GST; dsDNA, one strand shown

The target of one assay is T1, FLI1 (Homo sapiens, UniProt Q01543 1-452).
T1 sequence: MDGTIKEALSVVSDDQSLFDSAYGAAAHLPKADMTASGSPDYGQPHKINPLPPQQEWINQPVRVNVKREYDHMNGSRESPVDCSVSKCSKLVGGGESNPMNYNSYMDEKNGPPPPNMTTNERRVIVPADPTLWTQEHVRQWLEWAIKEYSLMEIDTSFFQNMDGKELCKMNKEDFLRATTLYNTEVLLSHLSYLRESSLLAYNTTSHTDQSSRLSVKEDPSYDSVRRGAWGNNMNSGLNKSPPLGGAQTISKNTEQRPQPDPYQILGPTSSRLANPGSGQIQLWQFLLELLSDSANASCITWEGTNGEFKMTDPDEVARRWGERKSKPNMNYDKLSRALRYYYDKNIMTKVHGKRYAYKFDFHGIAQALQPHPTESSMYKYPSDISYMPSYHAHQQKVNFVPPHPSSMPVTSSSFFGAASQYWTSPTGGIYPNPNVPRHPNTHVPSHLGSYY
In a few lines:
(§1)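 After expression in yeast as GST fusions, human transcription factors were bound to glutathione beads, DNA-barcoded and mixed with a tag-only sample. The pools were incubated with 200 nmole of a 16-mer random double-stranded DNA library in Tris/NaCl/DTT/glycerol buffer (30 min, room temperature), washed and crosslinked with 0.1% formaldehyde. Proximity ligation with BsaI/T4 ligase ran for 1 h at 37 °C, before PCR amplification and sequencing on an Illumina NextSeq500. Binding signal is a hexamer's read frequency for a factor divided by its frequency for the tag-only sample.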

The target in the next assay is T2, ELK1 (Homo sapiens, UniProt P19419 1-428).
T2 sequence: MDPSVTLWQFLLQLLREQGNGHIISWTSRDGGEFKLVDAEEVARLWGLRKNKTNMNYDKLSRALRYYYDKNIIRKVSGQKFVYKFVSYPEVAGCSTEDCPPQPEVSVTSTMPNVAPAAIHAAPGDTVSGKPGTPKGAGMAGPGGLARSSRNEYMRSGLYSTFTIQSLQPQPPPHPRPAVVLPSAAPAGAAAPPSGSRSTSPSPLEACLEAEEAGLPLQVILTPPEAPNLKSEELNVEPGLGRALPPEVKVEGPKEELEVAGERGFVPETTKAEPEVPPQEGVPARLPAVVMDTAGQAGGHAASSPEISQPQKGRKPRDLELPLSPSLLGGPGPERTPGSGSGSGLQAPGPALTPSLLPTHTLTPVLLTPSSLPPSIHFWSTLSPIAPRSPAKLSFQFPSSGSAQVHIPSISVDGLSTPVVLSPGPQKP
The method in brief: as §1

A further assay addresses T3, GABPA (Homo sapiens, UniProt Q06546 1-454).
T3 sequence: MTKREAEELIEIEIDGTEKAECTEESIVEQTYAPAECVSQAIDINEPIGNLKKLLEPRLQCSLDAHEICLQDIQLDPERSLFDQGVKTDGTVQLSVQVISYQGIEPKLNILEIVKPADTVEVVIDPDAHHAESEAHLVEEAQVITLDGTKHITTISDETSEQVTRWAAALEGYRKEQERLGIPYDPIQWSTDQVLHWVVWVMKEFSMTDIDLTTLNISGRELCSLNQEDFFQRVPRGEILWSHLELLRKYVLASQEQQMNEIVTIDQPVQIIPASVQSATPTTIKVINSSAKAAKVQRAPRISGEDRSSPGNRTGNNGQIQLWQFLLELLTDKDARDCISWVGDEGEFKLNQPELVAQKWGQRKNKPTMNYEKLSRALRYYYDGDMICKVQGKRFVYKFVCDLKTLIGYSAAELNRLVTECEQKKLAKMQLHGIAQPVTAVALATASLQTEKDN
In a few lines:
as §1

A further assay addresses T4, ERG (Homo sapiens, UniProt P11308 1-479).
T4 sequence: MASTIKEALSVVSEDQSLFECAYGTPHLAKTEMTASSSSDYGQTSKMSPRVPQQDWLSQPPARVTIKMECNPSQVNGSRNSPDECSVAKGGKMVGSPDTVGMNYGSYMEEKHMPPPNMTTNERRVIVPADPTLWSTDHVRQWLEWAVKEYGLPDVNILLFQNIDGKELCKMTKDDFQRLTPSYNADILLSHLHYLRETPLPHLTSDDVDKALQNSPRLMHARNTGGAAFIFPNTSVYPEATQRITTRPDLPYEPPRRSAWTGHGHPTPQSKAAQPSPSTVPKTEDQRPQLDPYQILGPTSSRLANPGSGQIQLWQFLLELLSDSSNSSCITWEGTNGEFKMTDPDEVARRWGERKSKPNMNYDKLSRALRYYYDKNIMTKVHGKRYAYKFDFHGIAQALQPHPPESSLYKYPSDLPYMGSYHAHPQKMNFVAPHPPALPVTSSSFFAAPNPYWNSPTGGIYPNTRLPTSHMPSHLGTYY
In a few lines: as §1

A further assay addresses ELF1 (Homo sapiens, UniProt P32519 1-619). In a few lines:
as §1

A further assay addresses T5, EHF (Homo sapiens, UniProt Q9NZC4 1-300).
T5 sequence: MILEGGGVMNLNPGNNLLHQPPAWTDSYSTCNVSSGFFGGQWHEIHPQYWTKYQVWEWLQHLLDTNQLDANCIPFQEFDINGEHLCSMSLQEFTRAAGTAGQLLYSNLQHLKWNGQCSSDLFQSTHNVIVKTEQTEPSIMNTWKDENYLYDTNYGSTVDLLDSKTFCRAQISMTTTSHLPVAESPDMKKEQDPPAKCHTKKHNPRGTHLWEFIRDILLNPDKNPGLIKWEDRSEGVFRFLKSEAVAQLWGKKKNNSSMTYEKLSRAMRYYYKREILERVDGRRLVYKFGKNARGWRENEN
The method in brief:
as §1

The next assay has as its target SPI1 (Homo sapiens, UniProt P17947 1-270). In a few lines: as §1
Another assay deals with T6, ELK3 (Homo sapiens, UniProt P41970 1-407).
T6 sequence: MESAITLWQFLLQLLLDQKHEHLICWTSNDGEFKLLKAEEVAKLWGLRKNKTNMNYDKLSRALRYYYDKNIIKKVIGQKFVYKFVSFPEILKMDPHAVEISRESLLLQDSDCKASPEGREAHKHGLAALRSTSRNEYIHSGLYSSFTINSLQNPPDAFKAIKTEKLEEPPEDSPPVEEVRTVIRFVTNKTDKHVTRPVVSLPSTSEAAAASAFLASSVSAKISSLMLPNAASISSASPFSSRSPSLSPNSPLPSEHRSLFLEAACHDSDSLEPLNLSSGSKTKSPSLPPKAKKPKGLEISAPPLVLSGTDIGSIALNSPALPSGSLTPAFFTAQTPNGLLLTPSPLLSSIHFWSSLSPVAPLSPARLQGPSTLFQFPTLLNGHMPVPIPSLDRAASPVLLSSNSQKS
In a few lines: as §1

For a further assay, the target named is SPIB (Homo sapiens, UniProt Q01892 1-262). In a few lines: as §1
SPIB, sequence (Q01892 whole entry): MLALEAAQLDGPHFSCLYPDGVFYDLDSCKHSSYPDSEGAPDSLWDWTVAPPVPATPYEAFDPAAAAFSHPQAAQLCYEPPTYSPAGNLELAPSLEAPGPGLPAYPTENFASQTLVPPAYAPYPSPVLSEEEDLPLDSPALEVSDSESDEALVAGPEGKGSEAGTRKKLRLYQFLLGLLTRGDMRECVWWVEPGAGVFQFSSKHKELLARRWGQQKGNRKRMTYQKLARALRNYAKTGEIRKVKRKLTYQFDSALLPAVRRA

From article PMC7862700, “An all-to-all approach to the identification of sequence-specific readers for epigenetic DNA modifications on cytosine” come the findings set out here.

ELF1, sequence (P32519 whole entry): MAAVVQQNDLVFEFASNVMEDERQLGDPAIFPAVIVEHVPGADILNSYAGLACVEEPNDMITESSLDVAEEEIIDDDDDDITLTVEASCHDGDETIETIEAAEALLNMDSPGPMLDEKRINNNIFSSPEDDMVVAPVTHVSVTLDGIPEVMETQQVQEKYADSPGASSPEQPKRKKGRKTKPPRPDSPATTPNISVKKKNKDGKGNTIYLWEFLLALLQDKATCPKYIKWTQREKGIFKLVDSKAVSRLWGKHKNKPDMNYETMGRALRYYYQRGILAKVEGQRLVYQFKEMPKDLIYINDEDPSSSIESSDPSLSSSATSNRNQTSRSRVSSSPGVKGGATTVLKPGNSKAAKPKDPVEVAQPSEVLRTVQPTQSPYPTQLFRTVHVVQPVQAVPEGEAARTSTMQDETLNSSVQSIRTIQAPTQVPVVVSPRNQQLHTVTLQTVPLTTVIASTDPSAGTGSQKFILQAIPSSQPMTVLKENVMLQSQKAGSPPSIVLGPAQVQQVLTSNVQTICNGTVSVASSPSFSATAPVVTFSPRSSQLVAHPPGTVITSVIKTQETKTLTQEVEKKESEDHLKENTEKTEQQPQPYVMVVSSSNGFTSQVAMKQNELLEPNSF

In the case of CATGAA, the binding signal in the assay with FLI1 was 1.08 fold enrichment (6-mer frequency, TF over GST control); with ELK1, 1.16 fold enrichment (6-mer frequency, TF over GST control); with GABPA, 1.03 fold enrichment (6-mer frequency, TF over GST control); with ERG, 1.07 fold enrichment (6-mer frequency, TF over GST control); with ELF1, 1.06 fold enrichment (6-mer frequency, TF over GST control); with EHF, 1.15 fold enrichment (6-mer frequency, TF over GST control). For the same sequence, the binding signal was 1.04 fold enrichment (6-mer frequency, TF over GST control) with SPI1 and 1.11 fold enrichment (6-mer frequency, TF over GST control) with ELK3.

For TCGAAT, the binding signal is 1 fold enrichment (6-mer frequency, TF over GST control) with FLI1; 1.09 fold enrichment (6-mer frequency, TF over GST control) with ELK1; 1.12 fold enrichment (6-mer frequency, TF over GST control) in the assay with GABPA; 1.08 fold enrichment (6-mer frequency, TF over GST control) in the assay with ERG; 1.11 fold enrichment (6-mer frequency, TF over GST control) with ELF1; 1.02 fold enrichment (6-mer frequency, TF over GST control) in the assay with EHF. For the same sequence, the binding signal with SPIB is 1.07 fold enrichment (6-mer frequency, TF over GST control); with ELK3, 1.15 fold enrichment (6-mer frequency, TF over GST control).

Regarding TAAAGA, the binding signal was 1.11 fold enrichment (6-mer frequency, TF over GST control) with FLI1; 1.04 fold enrichment (6-mer frequency, TF over GST control) with ELK1; 1.14 fold enrichment (6-mer frequency, TF over GST control) with GABPA; 1.14 fold enrichment (6-mer frequency, TF over GST control) with ERG; 1.14 fold enrichment (6-mer frequency, TF over GST control) in the assay with ELF1; 1.07 fold enrichment (6-mer frequency, TF over GST control) with EHF. The binding signal was 1.12 fold enrichment (6-mer frequency, TF over GST control) with SPI1; 1.11 fold enrichment (6-mer frequency, TF over GST control) in the assay with SPIB; 1.07 fold enrichment (6-mer frequency, TF over GST control) with ELK3.

With AAGAAG, the binding signal with FLI1 was 1.05 fold enrichment (6-mer frequency, TF over GST control); in the assay with ELK1 it was 1.09 fold enrichment (6-mer frequency, TF over GST control); with GABPA it was 1.01 fold enrichment (6-mer frequency, TF over GST control); with ERG, 1.06 fold enrichment (6-mer frequency, TF over GST control); with ELF1 it was 1.05 fold enrichment (6-mer frequency, TF over GST control); in the assay with EHF, 1.07 fold enrichment (6-mer frequency, TF over GST control). Also, the binding signal is 1.13 fold enrichment (6-mer frequency, TF over GST control) with SPI1 and 1.05 fold enrichment (6-mer frequency, TF over GST control) with ELK3.

Consider CAAGGT, for which the binding signal with FLI1 is 1.1 fold enrichment (6-mer frequency, TF over GST control); with ELK1, 1.13 fold enrichment (6-mer frequency, TF over GST control); in the assay with GABPA it was 1.03 fold enrichment (6-mer frequency, TF over GST control); with ERG, 1.07 fold enrichment (6-mer frequency, TF over GST control); with ELF1, 1.05 fold enrichment (6-mer frequency, TF over GST control); with EHF it was 1.13 fold enrichment (6-mer frequency, TF over GST control). Further, the binding signal with SPI1 is 1.02 fold enrichment (6-mer frequency, TF over GST control); with ELK3, 1.12 fold enrichment (6-mer frequency, TF over GST control).

With CGCTAG, the binding signal in the assay with FLI1 is 1.07 fold enrichment (6-mer frequency, TF over GST control); with ELK1, 1.06 fold enrichment (6-mer frequency, TF over GST control); with GABPA, 1.09 fold enrichment (6-mer frequency, TF over GST control); with ERG it was 1.03 fold enrichment (6-mer frequency, TF over GST control); in the assay with ELF1 it was 1.04 fold enrichment (6-mer frequency, TF over GST control); with EHF, 1.12 fold enrichment (6-mer frequency, TF over GST control). Also, the binding signal in the assay with SPI1 was 1.09 fold enrichment (6-mer frequency, TF over GST control); with ELK3 it was 1.3 fold enrichment (6-mer frequency, TF over GST control).

For the sequence TCGCGC, the binding signal with FLI1 was 1.08 fold enrichment (6-mer frequency, TF over GST control); in the assay with ELK1, 1.04 fold enrichment (6-mer frequency, TF over GST control); with GABPA, 1.18 fold enrichment (6-mer frequency, TF over GST control); in the assay with ERG it was 1.08 fold enrichment (6-mer frequency, TF over GST control); with ELF1 it was 1.07 fold enrichment (6-mer frequency, TF over GST control); with EHF it was 1.13 fold enrichment (6-mer frequency, TF over GST control). For the same sequence, the binding signal with SPIB was 1.08 fold enrichment (6-mer frequency, TF over GST control); with ELK3, 1.03 fold enrichment (6-mer frequency, TF over GST control).

Take TTCGGC: the binding signal in the assay with FLI1 is 1.03 fold enrichment (6-mer frequency, TF over GST control); with ELK1, 1.14 fold enrichment (6-mer frequency, TF over GST control); in the assay with GABPA it was 1.22 fold enrichment (6-mer frequency, TF over GST control); in the assay with ERG, 1.08 fold enrichment (6-mer frequency, TF over GST control); with ELF1 it was 1 fold enrichment (6-mer frequency, TF over GST control); with SPI1 it was 1.04 fold enrichment (6-mer frequency, TF over GST control). For the same sequence, the binding signal with SPIB is 1.02 fold enrichment (6-mer frequency, TF over GST control).

In the case of TTAGTA, the binding signal with FLI1 was 1.23 fold enrichment (6-mer frequency, TF over GST control); in the assay with ELK1, 1.13 fold enrichment (6-mer frequency, TF over GST control); with GABPA, 1.21 fold enrichment (6-mer frequency, TF over GST control); with ERG, 1.21 fold enrichment (6-mer frequency, TF over GST control); in the assay with ELF1, 1.12 fold enrichment (6-mer frequency, TF over GST control); in the assay with EHF, 1.08 fold enrichment (6-mer frequency, TF over GST control). Besides, the binding signal was 1.06 fold enrichment (6-mer frequency, TF over GST control) with SPIB and 1.08 fold enrichment (6-mer frequency, TF over GST control) with ELK3.
